rTrxR1 inhibitor: qHTS Assay for Inhibitors of Mammalian Selenoprotein Thioredoxin Reductase 1 (TrxR1): qHTS | recombinant rTrxR1, NADPH fluorescence consumption, selenite substrate | 390,000 tested, 1% active | Potency, µM (highest dose often 114 µM), without a hit: at the highest dose activity change, negative = inhibition, most hits filed as inhibitors; also: nearly all actives have a fitted effect of over 65% in size
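Rat TrxR1 (90 nM in the dispensed reagent) was pre-reduced with 400 uM NADPH for 5 min at room temperature, then incubated with compound for 15 min. After 400 uM selenite was added, NADPH fluorescence (Ex 340/Em 450 nm) was followed for 8 min.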
GLS inh: qHTS for Inhibitors of Glutaminase (GLS). GLS enzymatic activity, qHTS titration. Potency, µM (highest dose often 45.5 µM), inactives show top-dose activity change, negative = inhibition, most hits filed as inhibitors. 410,000 tested, 0.21% active. AID 624170, 2012
Target sequence (O94925 whole entry, looked up): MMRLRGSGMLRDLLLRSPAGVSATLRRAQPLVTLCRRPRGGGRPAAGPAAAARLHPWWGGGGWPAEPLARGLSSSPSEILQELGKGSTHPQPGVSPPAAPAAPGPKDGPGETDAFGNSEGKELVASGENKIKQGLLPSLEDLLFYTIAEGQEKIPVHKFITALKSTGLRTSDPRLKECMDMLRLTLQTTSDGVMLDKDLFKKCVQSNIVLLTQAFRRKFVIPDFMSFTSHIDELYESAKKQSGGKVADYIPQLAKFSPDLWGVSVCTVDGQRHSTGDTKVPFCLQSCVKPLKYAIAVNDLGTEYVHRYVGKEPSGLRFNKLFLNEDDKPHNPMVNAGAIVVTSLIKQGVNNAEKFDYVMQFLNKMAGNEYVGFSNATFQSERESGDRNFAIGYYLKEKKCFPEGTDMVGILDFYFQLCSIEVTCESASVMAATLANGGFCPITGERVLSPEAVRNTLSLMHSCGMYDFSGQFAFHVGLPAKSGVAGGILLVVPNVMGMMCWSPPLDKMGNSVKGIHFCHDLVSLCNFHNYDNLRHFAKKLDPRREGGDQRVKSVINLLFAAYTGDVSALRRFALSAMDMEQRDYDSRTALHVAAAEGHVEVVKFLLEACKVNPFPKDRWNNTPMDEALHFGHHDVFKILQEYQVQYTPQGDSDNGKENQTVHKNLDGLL
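hKGA; 45 mM KH2PO4 pH 8.2 + 0.02% Tween-20; cpd via pin tool; 1 mM Gln soln; GluOx/HRP/Amplex Red; RT 30 min; fluor. t0 & final.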
mIDH1 inhibitor: qHTS for Inhibitors of mutant isocitrate dehydrogenase 1 (IDH1): qHTS | Isocitrate dehydrogenase [NADP] cytoplasmic (Homo sapiens), O75874 | IDH1-R132H enzyme, NADPH consumption, diaphorase/resazurin fluorescence | Potency, µM (doses to about 76.6 µM), for inactives: at the highest dose activity change, negative = inhibition, usual class: inhibitors | 390,000 tested, 0.093% active | AID 602179, 2012; also: nearly all actives have a fitted effect of over 65% in size
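IDH1-R132H (0.5 ug/mL) preincubated 30 min with compound, then NADPH (0.016 mM) and alpha-KG (2 mM) added; 80 min at RT, pH 7.5. Remaining NADPH coupled via diaphorase/resazurin to fluorescence (540/590 nm); concentration-response curves normalized to no-enzyme control.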
TrxR1 substrate: qHTS Assay for Substrates of Mammalian Selenoprotein Thioredoxin Reductase 1 (TrxR1): qHTS | Potency, µM (series often up to 114 µM), inactives show top-dose activity change, negative = substrate turnover | Thioredoxin reductase 1, cytoplasmic (Rattus norvegicus), O89049 | purified TrxR1 substrate turnover, NADPH consumption readout | 390,000 tested, 0.01% active; also: nearly all actives have a fitted effect of over 50% in size
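Rat TrxR1, dispensed at 90 nM, was prereduced with 400 uM NADPH (final) for 5 min at ~22 deg C, then incubated with compound 15 min before 400 uM selenite. A first-read NADPH fluorescence drop versus no-compound background flagged substrates.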
* hit, by the source's call; [ ] = remark or other dose. An excerpt weighted towards active compounds, which were near 1.2% of everything screened. Calls follow the shape of the dose curve; as a rule, active = well fitted curve in the direction sought with a large enough effect; inconclusive = small, poorly fitted or top-dose-only effect, or another doubt; inactive = no such curve, though single readings can be large; an effect the other way counts as inactive or inconclusive. % is scaled to controls: 0 for no effect and ±100 for the full control effect; potency is read from the fitted curve at half-maximal effect.

Results for CCN(CC)C(=O)C1CCN(C(=O)c2cnn(-c3ccccc3)c2-n2cccc2)CC1 ?
rTrxR1 inhibitor: 0.2%; GLS inh: 3.3%; mIDH1 inhibitor: 0.0%; TrxR1 substrate: 4.0%

How did O=C(/C=C/c1ccc([N+](=O)[O-])cc1)c1cccnc1 do in these assays?
rTrxR1 inhibitor: 31.6µM*; GLS inh: 5.0%; mIDH1 inhibitor: 5.4%; TrxR1 substrate: -4.0%

How did CN1c2ccccc2C(C)(C)C12C=Nc1c(ccc3ccccc13)O2 (stereo not drawn) do in these assays?
rTrxR1 inhibitor: -8.7%; GLS inh: 7.3%; mIDH1 inhibitor: 21.2%; TrxR1 substrate: -1.6%

Results for CCC(C)C1OC2(C=CC1C)CC1CC(C/C=C(\C)C(OC3CC(OC)C(OC4CC(OC)C(NC(C)=O)C(C)O4)C(C)O3)C(C)/C=C/C=C3\COC4C(O)C(C)=CC(C(=O)O1)C34O)O2 (stereo not drawn) (tested in a mixture with another compound) ?
GLS inh: -2.3%

What do the screens show for `COCCn1c(CNC(=O)c2cccc(C)c2)nc2cccnc21`?
rTrxR1 inhibitor: 22.3%[57.1 µM]; GLS inh: 2.9%; mIDH1 inhibitor: -6.3%; TrxR1 substrate: 1.9%[57.1 µM]

What do the screens show for `N#C/C(=C\c1cccc(Cl)c1)C(=O)c1ccccc1`?
rTrxR1 inhibitor: 11.2µM*; GLS inh: 4.9%; mIDH1 inhibitor: 19.3%; TrxR1 substrate: 4.6%[57.1 µM]

Results for CCCN1CCN(c2cc3c(cc2F)c(=O)c(S(=O)(=O)c2ccc(CC)cc2)cn3CC)CC1 ?
rTrxR1 inhibitor: 8.5%; GLS inh: 2.8%; mIDH1 inhibitor: -2.1%; TrxR1 substrate: 34.0%

Results for Cc1cc2nccc(C)c2cc1C ?
rTrxR1 inhibitor: 12.1%; TrxR1 substrate: 2.4%

What do the screens show for `Cc1nn(-c2ccccc2)c(C)c1C1C(C#N)=C(N)Oc2n[nH]c(C)c21` (stereo not drawn)?
rTrxR1 inhibitor: 0.7%; GLS inh: 20µM*; mIDH1 inhibitor: 6.8%; TrxR1 substrate: 2.7%

What do the screens show for `NS(=O)(=O)c1ccc(CNC(=O)/C=C/c2cccc(Cl)c2)cc1`?
rTrxR1 inhibitor: 0.8%; GLS inh: 2.7%; mIDH1 inhibitor: 6.6%; TrxR1 substrate: -0.7%

Results for NS(=O)(=O)c1ccc(NC(=S)NC2CCCCCC2)cc1 ?
rTrxR1 inhibitor: 15.8µM*; GLS inh: 1.3%; mIDH1 inhibitor: 0.8%; TrxR1 substrate: -4.9%

What do the screens show for `Cc1ccc(Cl)cc1-n1c(=O)cc(N2CCN(c3ccccc3)CC2)[nH]c1=O`?
rTrxR1 inhibitor: 16.0%[57.1 µM]; GLS inh: 5.1%; mIDH1 inhibitor: -21.0%; TrxR1 substrate: 0.5%[57.1 µM]

Results for N#C/C(=C\c1cccc(Br)c1)C(=O)N1CCCCC1 ?
rTrxR1 inhibitor: 14.1µM*; GLS inh: -17.9%; mIDH1 inhibitor: -7.7%; TrxR1 substrate: 4.5%

Results for Cc1ccc(NC(=O)CNc2cccc(S(=O)(=O)N3CCOCC3)c2)cc1F ?
rTrxR1 inhibitor: -5.3%; GLS inh: 0.8%; mIDH1 inhibitor: -10.8%; TrxR1 substrate: -12.6%

Results for NC(=O)c1ccccc1NC(=S)NC(=O)c1ccc(Br)o1 ?
rTrxR1 inhibitor: 25.1µM*; GLS inh: 15.4%; mIDH1 inhibitor: 2.9%; TrxR1 substrate: -9.3%

How did O=c1c2cc(F)ccc2sn1-c1ccc(F)cc1 do in these assays?
rTrxR1 inhibitor: 128.8%; GLS inh: 10µM*; mIDH1 inhibitor: -5.0%; TrxR1 substrate: -11.2%

How did CC(C)C[C@H](NC(=O)c1[nH]cnc1C(=O)N[C@@H](Cc1ccccc1)C(=O)OC(C)(C)C)C(=O)OC(C)(C)C do in these assays?
rTrxR1 inhibitor: -15.3%; GLS inh: -0.6%; mIDH1 inhibitor: 7.1%; TrxR1 substrate: -23.0%

What do the screens show for `CC(=N)c1c(O)cc(C)oc1=O`?
rTrxR1 inhibitor: -1.2%[2.29 µM]; GLS inh: -13.4%; mIDH1 inhibitor: 4.2%; TrxR1 substrate: -3.2%[2.29 µM]

How did O=C(O)C(Oc1ccc2cc(-c3ccc(Cl)cc3)c(=O)oc2c1)c1ccccc1 (stereo not drawn) do in these assays?
rTrxR1 inhibitor: 44.7µM*; GLS inh: -2.8%; mIDH1 inhibitor: 4.0%; TrxR1 substrate: inactive

What do the screens show for `O=S(=O)(Nc1cccc2cccnc12)c1cccc2ccccc12`?
rTrxR1 inhibitor: 25.8%; TrxR1 substrate: 11.5%[0.457 µM]

What do the screens show for `COC1=C(Nc2ccc(O)cc2)C(=O)c2ccccc2C1=O`?
rTrxR1 inhibitor: inconclusive; GLS inh: 7.94µM*; mIDH1 inhibitor: 4.0%; TrxR1 substrate: -3.5%[57.1 µM]

How did COc1ccc(-c2noc(CSc3nnc(C)n3-c3ccc(C)c(C)c3)n2)c(OC)c1 do in these assays?
rTrxR1 inhibitor: -4.0%; GLS inh: 1.4%; mIDH1 inhibitor: 13.2%; TrxR1 substrate: -6.2%

How did C/C(=N/Nc1ccccc1C(=O)O)c1cccs1 do in these assays?
rTrxR1 inhibitor: -0.6%[57.1 µM]; GLS inh: 12.6µM*; mIDH1 inhibitor: 7.1%; TrxR1 substrate: 0.2%[57.1 µM]

What do the screens show for `Oc1ccc(/C=N/n2c(-c3ccccc3)n[nH]c2=S)cc1`?
rTrxR1 inhibitor: -9.3%; GLS inh: 15.8µM*; mIDH1 inhibitor: -4.5%; TrxR1 substrate: 1.0%

What do the screens show for `CCOC(=O)c1c(C)[nH]c(C)c1S(=O)(=O)N1CCC(C(=O)N2CCN(c3ccccc3)CC2)CC1`?
rTrxR1 inhibitor: -12.1%[57.1 µM]; GLS inh: 17.9%; mIDH1 inhibitor: -4.6%; TrxR1 substrate: -9.5%[57.1 µM]

What do the screens show for `COc1cc2c(NC3CCN(C)CC3)nc(N3CCCN(C)CC3)nc2cc1OCCCN1CCOCC1`?
rTrxR1 inhibitor: inconclusive; TrxR1 substrate: 48.3%

What do the screens show for `CCCCOc1ccc(/C=N/NC(=S)Nc2cc(C)ccc2C)cc1`?
rTrxR1 inhibitor: -14.0%; mIDH1 inhibitor: -4.6%; TrxR1 substrate: -7.2%

Results for Cc1c(CC(=O)NCCc2ccccc2F)c(=O)oc2cc(O)c(Cl)cc12 ?
rTrxR1 inhibitor: 70.8µM*; GLS inh: 0.8%; mIDH1 inhibitor: -4.7%; TrxR1 substrate: 914.8%

How did Clc1cccc(Cc2c(-c3ccco3)nc3ccc(Br)cn23)c1 do in these assays?
GLS inh: 11.2µM*

How did CCOC(=O)C1=C(C)NC(=S)NC1c1ccco1 (stereo not drawn) do in these assays?
rTrxR1 inhibitor: 50.1µM*; GLS inh: 21.4%; mIDH1 inhibitor: -9.6%; TrxR1 substrate: -4.6%

Screening data as filed in PubChem.
